# DAGLB inh: DAGLB lipase inhibitors, primary screen, biochemical, fluorescence, HTS. Diacylglycerol lipase-beta (Homo sapiens), Q8NCG7. HEK293T DAGLB membrane lysate, EnzChek fluorogenic substrate. inhibition, % at 5.17 µM. 0.059% of 340,000 active. AID 504411, 2011; in the data active means inhibition above about 34%;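 further: 0% = enzyme with vehicle and 100% = wells lacking enzyme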
# PLC-gamma1 inh: PLC-gamma1 enzyme inhibitors, primary screen, biochemical, fluorescence, purified enzyme. 1-phosphatidylinositol 4,5-bisphosphate phosphodiesterase gamma-1 (Homo sapiens), P19174. 0.84% of 370,000 active. AID 720700, 2013. inhibition, % at 12.2 µM. fluorogenic substrate
# sPLA2-III inh: human group III sPLA2 inhibitors, primary screen, biochemical, QFRET, BODIPY PC-A2 liposome substrate; QFRET BODIPY PC-A2 liposome hydrolysis, fluorescence; inhibition, % at 12.2 µM; 0.56% of 370,000 active;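 active means inhibition above mean plus 3 SD of compounds lying within the high and low control bounds, cut at about 19% in these data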;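 further: 0% = median of test compound wells and 100% = no enzyme DMSO wells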
# Target sequence (Q9NZ20 whole entry, looked up): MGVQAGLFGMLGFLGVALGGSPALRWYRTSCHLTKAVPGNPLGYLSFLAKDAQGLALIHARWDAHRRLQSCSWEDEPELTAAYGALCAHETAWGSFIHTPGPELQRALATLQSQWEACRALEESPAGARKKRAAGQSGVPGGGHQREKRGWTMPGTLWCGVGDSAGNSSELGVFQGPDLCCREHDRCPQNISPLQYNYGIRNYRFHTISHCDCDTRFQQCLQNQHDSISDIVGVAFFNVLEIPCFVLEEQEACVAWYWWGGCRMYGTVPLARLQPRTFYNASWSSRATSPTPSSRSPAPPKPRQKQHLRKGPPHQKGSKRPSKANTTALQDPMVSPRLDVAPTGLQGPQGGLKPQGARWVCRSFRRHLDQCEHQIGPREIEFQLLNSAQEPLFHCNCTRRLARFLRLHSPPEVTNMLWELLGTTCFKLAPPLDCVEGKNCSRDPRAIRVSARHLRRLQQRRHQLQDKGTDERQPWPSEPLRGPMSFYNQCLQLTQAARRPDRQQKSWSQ
# PLCb3 inh: human PLC-beta3 inhibitors, primary screen, biochemical, fluorescence. 1-phosphatidylinositol 4,5-bisphosphate phosphodiesterase beta-3 (Homo sapiens), Q01970. Purified PLC-beta3, fluorogenic substrate. inhibition, % at 12.2 µM. 0.18% of 370,000 active; in the data active means inhibition above about 11%;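 further: 0% = median of compound wells on plate and 100% = full blocker control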
# PLCgamma1 ctr: PLC-gamma1 enzyme inhibitors, counter-screen for PLC-beta3 inhibitor project, biochemical, fluorescence | shares compounds with PLC-gamma1 inh | purified PLC-gamma1, fluorogenic substrate | inhibition, % at 12.3 µM | 3.1% of 3,300 active | AID 743258, 2014
# PLCbeta3 conf: PLC-beta3 inhibitor confirmation, biochemical, fluorescence, purified enzyme; shares compounds with PLC-gamma1 inh; fluorogenic substrate fluorescence; inhibition, % at 12.3 µM; 1% of 3,300 active; AID 743261, 2014; in the data active means inhibition above about 11%
# * = called active by the depositor; / = not tested or not shown. An excerpt weighted towards active compounds, which were near 1.5% of everything screened. Unless noted, no stated cut-off is given here; in the data, active means inhibition above about 9.5%; inactive means the rest.
SMILES,DAGLB inh,PLC-gamma1 inh,sPLA2-III inh,PLCb3 inh,PLCgamma1 ctr,PLCbeta3 conf
CC(C)Sc1cc(N2CCCC2)nc(-c2ccccc2)n1,-11,-1,7,2,/,/
O=c1[nH]n(-c2ccc(Cl)cc2)c(=O)c(Cl)c1Cl,-2,9.8*,-1,3,-8,-7
COc1ccc(NS(=O)(=O)c2cc(NC(=O)c3cnc(C)cn3)ccc2N2CCCC2)cc1,1,-1,6,-3,/,/
CCOc1cc(Br)cc(C(c2c(C(=O)O)[nH]c3ccccc23)c2c(C(=O)O)[nH]c3ccccc23)c1O,16,28*,-184,-10,48*,-4
CCN(CC)C(=O)c1[nH]cnc1C(=O)Nc1ccccc1,-1,1,9,-1,/,/
O=C(Nc1ccccc1C(=O)Nc1ccncc1)c1cccc([N+](=O)[O-])c1,-1,1,-7,-10,/,/
O=C(O)c1cccc(NC(=O)c2ccccc2)c1,1,11*,12,8,-2,1
CCCC1/C(=N/O)CC(c2ccccc2)NC1c1ccccc1 (stereo not drawn),-5,10*,18,10,4,4
O=C(Nc1ccccc1C(=O)Nc1ccc(Br)cn1)c1cccc([N+](=O)[O-])c1,-1,10*,12,-7,-9,-2
C=CCN1C(=O)/C(=C/N(C)C)S/C1=N\S(=O)(=O)c1cccs1,1,8,-3,12*,0,3
CN(C)c1nc(Oc2ccc(=O)n(-c3ccccc3)n2)nc(N2CCOCC2)n1,3,13*,-2,-2,-6,0
COc1ccc(C[C@H]2CN3C(=NC[C@@H]3C(C)C)N2CCNC(=O)CCC2CCCCC2)cc1,2,1,-3,2,/,/
Cc1ccc(C)c(NC(=O)CNS(=O)(=O)c2ccc3[nH]c(=O)oc3c2)c1,/,0,-17,0,/,/
O=S(=O)(O)c1cc(O)c2cc(Nc3ccccc3)ccc2c1,6,-237,6,-313,/,/
CCC(CC)c1nnc(NC(=O)c2ccc(S(=O)(=O)N3CCc4ccccc4C3)cc2)s1,-2,-2,15,-1,/,/
Cc1c(C)n(C(=O)CSc2nncn2C)c2ccccc12,-1,7,11,2,/,/
O=S1(=O)N=C2CCCCCN2C(c2ccc(Cl)cc2)N1 (stereo not drawn),-2,10*,1,-2,4,3
CCNC(=O)OCCC12CC3CC(CC(C3)C1)C2,-9,0,1,4,/,/
COC(=O)NNC(=O)c1ccc(Cl)cc1Cl,1,4,0,1,/,/
OCc1nc2ccccc2n1CCCCOc1ccccc1,5,0,-3,0,/,/
CCOC(=O)c1ccccc1NC(=O)CN(c1ccccc1OC)S(C)(=O)=O,2,7,4,11*,-3,-6
CCCCC(=O)N[C@H]1CC[C@@]23CCCN2C(=O)CCC[C@H]3[C@H]1CCC,/,0,-2,3,/,/
CCOC(=O)N1CCN(C(=O)CN(c2cccc(C)c2)S(=O)(=O)c2ccccc2)CC1,-2,-1,0,-1,/,/
CCOC(=O)NC(Nc1nnc(SCC)s1)(C(F)(F)F)C(F)(F)F,5,11*,8,6,-7,-5
CC(C)(C)c1ccc(-c2noc(CCC(=O)NC3CC3)n2)cc1,/,-1,2,-1,/,/
SMILES,DAGLB inh,PLC-gamma1 inh,sPLA2-III inh,PLCb3 inh,PLCgamma1 ctr,PLCbeta3 conf
COc1ccc(/C(O)=C2/C(=O)C(=O)N(CC3CCCO3)C2c2cccc(O)c2)cc1 (stereo not drawn),-1,9.6*,10,-1,-2,-7
O=c1[nH]ncc(N/N=C\c2ccncc2)c1Cl,1,9,9,11*,2,4
Cc1[nH]nc(Nc2ccc(C(C)C)cc2)c1[N+](=O)[O-],1,11*,-16,-4,-3,-2
CCc1cccc2c(C(C)c3ccccc3O)c[nH]c12 (stereo not drawn),/,-2,-42,-7,/,/
COc1ccc(N2C(=S)N=C(Nc3ccccc3)C23CCCCC3)cc1,0,15*,8,-3,0,4
O=C(NCc1ccccc1)OCCN1C(=O)CCC12CCC(c1ccccc1)CC2 (stereo not drawn),/,-1,2,4,/,/
C[C@H]1C2CC(OC(=O)Nc3ccc4c(c3)OCO4)C(C2)[C@H]2CCCCN21 (stereo partly drawn),/,7,9,1,/,/
COC(=O)c1sc2ccccc2c1NC(=O)c1ccc(S(=O)(=O)N2CC(C)CC(C)C2)cc1 (stereo not drawn),0,1,4,3,/,/
COc1ccc(C(CCOC(=O)Oc2ccccc2)c2cc(OC)cc(OC)c2)cc1 (stereo not drawn),/,3,-17,1,/,/
Cc1ccc(N2CCN(c3ccc(C)cc3)C2c2cccnc2)cc1,-9,0,11,2,/,/
C=CCNc1cccc(Br)c1,1,4,8,11*,-7,-3
COc1ccc(CN(CCN2CCOCC2)C(=O)c2cccc(F)c2)cc1OC,/,-1,5,0,/,/
CC(C)Oc1ccc(C(=O)Nc2ccc([N+](=O)[O-])cc2)cc1,-2,10*,12,0,-3,-1
COc1ccccc1NC(=O)c1c([N+](=O)[O-])c(C(C)(C)C)nn1C,-5,12*,7,7,2,3
Cc1ccc(CN2CCC[C@]3(N[C@H](c4ccc(C)cc4)[C@@H]4C(=O)N(Cc5ccccc5)C(=O)[C@@H]43)C2=O)cc1,-8,9.9*,-10,8,-2,1
O=C(CSCc1ccccc1)Nc1cccc(F)c1,-3,11*,-3,9,4,8
O=C(CNC(=O)OCc1ccccc1)NC1CCCCCCC1,2,10*,3,7,-1,2
CC(C)CC(=O)NC(=S)NNC(=O)c1ccc([N+](=O)[O-])cc1,2,6,19,1,/,/
COc1ccc(-c2nnc(SCC(=O)Nc3ccc(Cl)cc3)n2C)cc1,-1,1,3,0,/,/
CCOc1ccc(NC(=O)C2CCN(c3nnnn3-c3ccccc3)CC2)cc1,-1,10*,-5,5,-7,-3
